From PubChem BioAssay
Only some compounds are listed: those with a hit (about 2.3% of all), similar ones and a draw of the others.
Nrf2 block: Nrf2 qHTS screen for inhibitors; A549 ARE-Fluc reporter, luciferase luminescence, 18-24 h; Potency, µM (titrated, usually from 46 µM), for the others: at the top dose activity change, negative = inhibition, actives largely listed as inhibitors; hit rate 2.1% among 360,000; also: potency is read from the fitted curve at half-maximal effect; % is scaled to controls: 0 for no effect and ±100 for the full control effect; nearly all actives have a fitted effect of over 60% in size
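Quantitative HTS in A549 cells stably bearing an antioxidant response element-firefly luciferase construct. Inhibition of Nrf2-driven transcription was scored by luminescence after 18-24 h of compound exposure at 37 °C.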
IDH1 R132H inh: qHTS for Inhibitors of mutant isocitrate dehydrogenase 1 (IDH1): qHTS; Isocitrate dehydrogenase [NADP] cytoplasmic (Homo sapiens), O75874; IDH1-R132H enzyme, NADPH consumption, diaphorase/resazurin fluorescence; Potency, µM (titrated, usually from 76.6 µM), inactives show at the top dose activity change, negative = inhibition, hits mostly inhibitors; hit rate 0.093% among 390,000; also: potency is read from the fitted curve at half-maximal effect; % is scaled to controls: 0 for no effect and ±100 for the full control effect; nearly all actives have a fitted effect of over 65% in size
Target sequence (O75874 whole entry R132H, stated change not applied): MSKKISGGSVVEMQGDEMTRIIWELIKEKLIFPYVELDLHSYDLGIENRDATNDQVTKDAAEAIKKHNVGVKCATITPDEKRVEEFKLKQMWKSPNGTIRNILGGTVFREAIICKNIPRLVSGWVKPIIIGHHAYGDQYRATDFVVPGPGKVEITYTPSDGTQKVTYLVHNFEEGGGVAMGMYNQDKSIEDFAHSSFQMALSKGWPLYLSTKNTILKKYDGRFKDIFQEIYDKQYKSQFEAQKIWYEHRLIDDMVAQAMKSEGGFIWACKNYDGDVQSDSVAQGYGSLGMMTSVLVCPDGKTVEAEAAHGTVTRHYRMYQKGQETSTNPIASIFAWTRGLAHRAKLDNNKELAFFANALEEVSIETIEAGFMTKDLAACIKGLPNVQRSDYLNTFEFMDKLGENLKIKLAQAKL
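IDH1-R132H (0.5 ug/mL) preincubated 30 min with compound, then NADPH (0.016 mM) and alpha-KG (2 mM) added; 80 min at RT, pH 7.5. Remaining NADPH coupled via diaphorase/resazurin to fluorescence (540/590 nm); concentration-response curves normalized to no-enzyme control.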
A549 tox: Nrf2 qHTS screen for inhibitors: counterscreen for cytotoxicity; AID 504648, 2011; Potency, µM (top dose mostly 46 µM), inactives show at the highest dose activity change, negative = cytotoxicity, usual class: inhibitors; A549 ARE-Fluc cells, CellTiter-Fluor viability, 18-24 h; hit rate 0.16% among 390,000; also: potency is read from the fitted curve at half-maximal effect; % is scaled to controls: 0 for no effect and ±100 for the full control effect
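Cytotoxicity counterscreen: CellTiter-Fluor fluorescence was measured in A549 ARE_Fluc cells after 18-24 h of compound exposure in a concentration series. The subsequent BugLite luminescent read reports ARE-luciferase activity.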
Anesthetic bind: qHTS Assay for Identification of Novel General Anesthetics; apoferritin/1-aminoanthracene competitive binding, fluorescence; Potency, µM (doses to about 77.5 µM), for the others: at the top dose activity change, negative = displacement, hits mostly inhibitors; hit rate 0.074% among 350,000; also: potency is read from the fitted curve at half-maximal effect; % is scaled to controls: 0 for no effect and ±100 for the full control effect; nearly all actives have a fitted effect of over 20% in size
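Horse-spleen apoferritin (10 uM) in 50% saturated 1-aminoanthracene in PBS was incubated 10 min at room temperature with compound. Fluorescence (ex 380, em 535 nm) was normalized to free and bound 1-AMA, with concentration-response fitted by a four-parameter Hill equation.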
Giardia kill: Small Molecules that selectively kill Giardia lamblia: qHTS. Giardia lamblia trophozoite viability. activity change, % at 7.66 µM, hits read low. hit rate 0.15% among 340,000. AID 540267, 2011; in the data active = activity change below about -80%; inconclusive = between about -30% and that limit;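 also: parasites exposed to compound for two days anaerobically before the ATP read; % is scaled to controls: 0 for no effect and ±100 for the full control effect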
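Compounds were tested on trophozoites seeded at 100 cells/well and held 48 hrs at 37 deg C anaerobically. An ATP-based luminescent kit measured the remaining live cells.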
Nrf2 activator: qHTS of Nrf2 Activators. AREc32 ARE-luciferase reporter (MCF7-derived line), luminescence, 24 h. Potency, µM (series often up to 46.1 µM), for the others: at the highest dose activation, usual class: activators. hit rate 0.31% among 410,000. AID 624171, 2012; also: potency is read from the fitted curve at half-maximal effect; % of control where 0% means no effect; nearly all actives have a fitted effect of over 65% in size
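AREc32 cells carrying an ARE-driven firefly luciferase reporter were seeded at 1000 cells/well in OPTI-MEM with 5% FBS, then exposed to compound for 24 hr at 37 deg C. Luminescence was read with Steady-Glo after 30 min at RT.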
Numbers without * were called inactive; ? = inconclusive; / = no result given; ! = not active in a repeat; [ ] = another dose, or the depositor's remark. Unless noted, calls follow the shape of the dose curve; as a rule, active = well fitted curve in the direction sought with a large enough effect; inconclusive = small, poorly fitted or top-dose-only effect, or another doubt; inactive = no such curve, though single readings can be large; an effect the other way counts as inactive or inconclusive.

SMILES | Nrf2 block | IDH1 R132H inh | A549 tox | Anesthetic bind | Giardia kill | Nrf2 activator
CCOC(=O)c1c(C)[nH]c(C)c1C(=O)CSc1nc2ccccc2c(=O)n1-c1ccc(F)cc1 | 23µM* | -4% | ? | -20% | -21 | 6%
O=C(/C=C/c1ccco1)c1ccc(O)cc1 | / | / | / | -16% | / | /
CC(C)c1ccc(C(=O)N2CCOCC2c2cc(C(=O)Nc3ccccc3)no2)cc1 (configuration not stated) | / | / | / | / | / | 1%
COc1ccc(S(=O)(=O)Nc2ccccc2-c2nnn(CC(=O)Nc3ccccc3OC)n2)cc1 | ? | 4% | ? | 1% | 11 | 0%
Cc1nn(C2CCS(=O)(=O)C2)c(Cl)c1/C=C/C(=O)OCC(=O)c1cc(C)n(-c2ccc(F)cc2)c1C (configuration not stated) | 21µM* | 4% | 10% | 5% | -20 | 0%
C=CCn1c(SCC)nc2ccccc2c1=O | -4% | / | 5% | / | 38 | /
COc1ccc(C2Nc3ccccc3C(=O)N2Cc2cccc3ccccc23)cc1COc1ccc(NC(C)=O)cc1 (configuration not stated) | ? | / | -1% | / | / | /
COc1ccc(N/N=C(/C(C)=O)N2CCCc3ccccc32)cc1 | 6.5µM* | 10% | -8% | -7% | 3 | 0%
O=C(Nc1cccc(-c2nnc(-c3ccco3)o2)c1)C(c1ccccc1)c1ccccc1 | 21µM* | -4% | -26% | -8% | -2 | 0%
Cc1cccc(N2CCN(C(=O)c3cc4c(=O)n(C)c5ccccc5c4n3C)CC2)c1C | -21% | 23% | -7% | -10% | -26 | 0%
OCc1cccc(-c2csc(C(O)(c3ccccc3)C(F)(F)F)n2)c1 (configuration not stated) | / | / | / | / | / | 3%
CCOC(=O)c1ccc(NC(=O)c2ccc3c(c2)c(C)c(C)n3Cc2ccc(F)cc2)cc1 | ? | 0% | -6% | 14% | / | 0%
OCCN1CCN(CC(O)COc2ccc(C34CC5CC(CC(C5)C3)C4)cc2)CC1 (configuration not stated) | 15% | 2% | -10% | ? | 2 | -2%
CC(C)Cn1c(N)c(C(=O)COC(=O)c2cccn2C)c(=O)n(C)c1=O | 23µM* | -2% | 14% | / | -16 | -1%
CC(C)c1csc(CN2CCCC(CNC(=O)c3cccc4ccccc34)C2)n1 (configuration not stated) | 16µM* | -9% | -10% | -18% | 32 | 1%
CC1=C(C(=O)Nc2ccccc2)C(c2ccccn2)n2nc(SCc3ccccc3)nc2N1 (configuration not stated) | -13%[9.27 µM] | 20% | 5% | -1% | / | -1%
CCOC(=O)c1cnc2ccc(OC)cc2c1Nc1cccc(C(C)=O)c1 | 16µM* | -2% | ? | ? | / | 8%
CC(=O)Nc1ccc(NC(=O)c2oc3c(c2C)-c2nn(Cc4ccccc4Cl)cc2CC3)cc1 | 5% | -3% | 1% | -17% | / | -1%
Cc1ccc(C(=O)N(C)CC(=O)Nc2ccc(Cl)c(C(F)(F)F)c2)cc1S(=O)(=O)N1CCCCC1 | 5.8µM* | -2% | ? | / | 9 | 0%
O=C(NCc1ccc(F)cc1)C(c1ccccc1)c1ccccc1 | 0% | 0% | 9% | -5% | -15 | -1%
Cc1ccccc1C1=NC(C(F)(F)F)(C(F)(F)F)c2c(n(C)c(=O)n(C)c2=O)N1 | -27% | 5% | 6% | -14% | 5 | 2%
O=C1c2[nH]nc(-c3ccccc3O)c2C(c2cccc(Cl)c2)N1Cc1ccco1 (configuration not stated) | ? | ? | ? | -16% | -1 | 0%
Cc1ccc(C)c(S(=O)(=O)Nc2ccccc2C(=O)Nc2ccccc2N2CCOCC2)c1 | 23µM* | 4% | -15% | -10% | 1 | 0%
